Laboratory results published in PubChem BioAssay (NCATS).
Where “and” joins values, the source holds several entries; their conditions need not be identical. Equal entries are not always repeated. Records with an inconclusive call do not appear. Calls of active or inactive are those of the source. Unless noted, calls follow the shape of the dose curve; as a rule, active = well fitted curve in the direction sought with a large enough effect; inconclusive = small, poorly fitted or top-dose-only effect, or another doubt; inactive = no such curve, though single readings can be large; an effect the other way counts as inactive or inconclusive.

How the values were obtained:
[1] = Cell Viability - BJ (AID 421; calls by dose curve;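 also: potency is read from the fitted curve at half-maximal effect; cells exposed to compound for 40 hours at 37 °C before readout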); details: BJ fibroblast viability, qHTS
Summary of the method: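 Quantitative HTS: ATP depletion in BJ cells after 40 hr compound exposure in complete culture medium, detected with CellTiter-Glo; AC50 from standard Hill fits.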

[2] = Cell Viability - Jurkat (AID 426;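 active = dose-dependent loss of cell ATP signal giving a full or clear fitted curve, ranked by lower potency value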;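 also: potency is read from the fitted curve at half-maximal effect; cells exposed to compound for 40 hours at 37 °C before ATP read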); details: qHTS
Summary of the method: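 Jurkat (Clone E6-1) cells, 5000/well in complete medium, exposed to compounds for 40 hr at 37C; intracellular ATP measured by CellTiter-Glo luminescence after 20 min at room temperature. AC50 from Hill fits.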

[3] = Cell Viability - Hek293 (AID 427;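 active = compounds whose dose-response curve shows a full or clear partial loss of cell viability, called from curve shape rather than a numeric limit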;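 also: potency is read from the fitted curve at half-maximal effect; cells exposed to compound for 40 hours at 37 °C before reading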); details: qHTS
Summary of the method: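 AC50 values derive from Hill-modelled concentration-response of ATP-based luminescence, normalized between DMSO-only and 100 uM tamoxifen controls. Cells were exposed in complete culture medium for 40 hr at 37 °C before detection.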

[4] = Cell Viability - SK-N-SH (AID 435; calls by dose curve;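 also: potency is read from the fitted curve at half-maximal effect; compound exposure lasted 40 h at 37 °C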); details: SK-N-SH neuroblastoma cell viability qHTS
Summary of the method: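 SK-N-SH neuroblastoma cells (1500/well) treated 40 h at 37 °C in complete medium; viability read as cellular ATP by CellTiter-Glo luminescence. Normalized to DMSO and 100 uM tamoxifen; AC50 from Hill fits of qHTS concentration-response.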

[5] = Cellular Toxicity (caspase-3) Jurkat (AID 655); details: Jurkat caspase-3 activation, luminescence; caspase-3 activation: at 92.2 µM (top of the series), DMSO = 0%, tamoxifen = 100%;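 also: cells exposed to compound for 16 h at 37 °C before reading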
Summary of the method: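 Jurkat cells (5000/well) in complete medium exposed 16 h at 37 C; caspase-3/7 activity read by Caspase-Glo luminescence after 20 min at room temperature. Normalized to DMSO and 100 uM tamoxifen; AC50 from Hill fits.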

[6] = Cellular Toxicity (caspase-3) SHSY5Y (AID 657); details: SH-SY5Y caspase-3 activation, DMSO zero, 10 µM staurosporine = 100%; series mostly up to 91.7 µM
Summary of the method: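 SH-SY5Y human neuroblastoma cells, 1500/well, exposed to compound for 16 hours at 37 °C in complete medium. Caspase-3/7 activity read by Caspase-Glo luminescence after 1 hr at room temperature, normalized to DMSO and 10 uM staurosporine; AC50 from Hill fit.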

[7] = Cellular Toxicity (caspase-3) BJ (AID 658); details: BJ fibroblasts, luminescence, normalized: DMSO 0%, staurosporine 100%; series mostly up to 91.7 µM
Summary of the method: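 Readout: Caspase-Glo 3/7 luminescence increase in BJ cells after 16 hr treatment at 37 °C. Staurosporine and tamoxifen served as positive controls; AC50 values came from Hill modelling of data normalized to DMSO and 10 uM staurosporine.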

[8] = Cellular Toxicity (caspase-3) N2a (AID 665); details: N2a cells, luminescence, normalized: DMSO 0%, 10 µM staurosporine 100%; series mostly up to 92.2 µM;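 also: compound exposure lasted 16 h at 37 °C before readout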
Summary of the method: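 Mouse N2a neuroblastoma cells, 1500 per well, treated 16 h at 37 °C in complete medium; caspase-3/7 activity by Caspase-Glo luminescence after 1 h. Normalized to DMSO and 10 uM staurosporine; AC50 from Hill fits.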

[9] = Cellular Toxicity (caspase-3) Renal Proximal Tubule (AID 667); details: renal proximal tubule cells; series mostly up to 91.7 µM;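 also: cells exposed to compound for 16 hours at 37 °C before detection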
Summary of the method: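 Freshly isolated primary rat kidney proximal tubule cells, 1000/well, treated 16 hr at 37 °C, then Caspase-Glo 3/7 luminescence after 1 hr. Normalized to DMSO and 10 uM staurosporine; AC50 from Hill fit.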

[10] = MultiTox-Fluor Cytotoxicity Assay - LYMP1-001 - Dead Cells (AID 946); details: LYMP1-001 lymphoblastoid cells, dead-cell protease fluorescence; series mostly up to 92.2 µM;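 also: 0% = DMSO and 100% = tetraoctylammonium bromide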
Summary of the method: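 In this qHTS, 15 uM tetraoctylammonium bromide defined 100% and DMSO defined basal activity. Lymphoblastoid cells (LYMP1-001, 2500 per well) received compound for 16 hr at 37 C before a fluorogenic dead-cell substrate readout at 485/520 nm.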

[11] = Cell Viability - LYMP1-002 - Assay at 16 hr (AID 948); details: LYMP1-002 lymphoblastoid cell viability; series mostly up to 92.2 µM;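 also: 0% = DMSO alone and full effect = 92 µM tetraoctylammonium bromide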
Summary of the method: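 LYMP1-002 human lymphoblastoid cells, 2500/well, were treated with compounds for 16 hr at 37 C in complete medium. Viability was read as intracellular ATP by CellTiter-Glo luminescence, and AC50 was derived from a Hill fit to concentration-response data.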

[12] = MultiTox-Fluor Cytotoxicity Assay - LYMP1-003 - Dead Cells (AID 961); details: LYMP1-003 lymphoblastoid cells, dead-cell protease fluorescence; series mostly up to 92.2 µM;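 also: 0% = DMSO and 100% = tetraoctylammonium bromide; nearly all actives have a fitted effect of over 70% in size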
Summary of the method: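 Acute toxicity is scored as increased dead-cell protease activity in human lymphoblastoid LYMP1-003 cells after 16 h compound exposure in complete culture medium. Activity is normalized to DMSO basal and 15 uM tetraoctylammonium bromide as full response.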

[13] = Cell Viability - LYMP1-003 - Assay at 24 hr (AID 963); details: LYMP1-003 lymphoblastoid cell viability; series mostly up to 92.2 µM;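 also: plate controls were DMSO only for no effect and tetraoctylammonium bromide positive control for full effect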
Summary of the method: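 Human lymphoblastoid LYMP1-003 cells, 2500/well, treated 24 h at 37 C in complete medium. Viability read as intracellular ATP by CellTiter-Glo luminescence after 30 min at room temperature; AC50 from Hill-equation fits of qHTS concentration-response.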

[14] = Cell Viability - LYMP2-013 (AID 970); details: LYMP2-013 lymphoblastoid cells viability; series mostly up to 92.2 µM;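 also: 0% = DMSO only and full inhibition = tetraoctylammonium bromide control; nearly all actives have a fitted effect of over 55% in size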
Summary of the method: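 Human lymphoblastoid LYMP2-013 cells, 2500/well, treated 24 h at 37 C in complete medium; viability as intracellular ATP by CellTiter-Glo luminescence after 30 min. AC50 from Hill fits of qHTS concentration-response.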

[15] = Cell Viability - LYMP2-016 (AID 984); details: LYMP2-016 lymphoblastoid cell viability, qHTS; series mostly up to 92.2 µM;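 also: cells exposed to compound for 24 hours at 37 °C; % is scaled to controls: 0 for no effect and ±100 for the full control effect; nearly all actives have a fitted effect of over 55% in size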
Summary of the method: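 Human lymphoblastoid LYMP2-016 cells, 2500 per well, treated with compounds for 24 h at 37 C. Viability read as intracellular ATP by CellTiter-Glo luminescence after 30 min at room temperature; AC50 from Hill fits of concentration-response.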

[16] = Cell Viability - LYMP1-002 - Assay at 24 hr (AID 993); details: LYMP1-002 lymphoblastoid cells viability; series mostly up to 92.2 µM; also: % is scaled to controls: 0 for no effect and ±100 for the full control effect
Summary of the method: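 Human lymphoblastoid LYMP1-002 cells (2500/well) treated 24 h at 37 °C; viability as intracellular ATP by CellTiter-Glo luminescence. Tetraoctylammonium bromide as positive control; AC50 from Hill-equation fits of qHTS concentration-response.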

[17] = qHTS Assay for Identification of Small Molecule Inducers of Hypoxia Response (AID 2120; active = well fitted curve in the direction sought with a large enough effect in the signal ratio, with a control signal flat, not every such curve was filed as active; the % refers to the signal ratio; also: 0% is about no effect); details: hypoxia response reporter cells, beta-lactamase ratio readout; series mostly up to 104 µM
Summary of the method: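 HRE-bla ME-180 cells in Opti-MEM with 0.5% dialyzed FBS, pre-plated 4-5 h, then compound titration for 17 h at 37 degrees Celsius. CCF4 loaded 2.5 h at room temperature; 460/530 nm ratio gave %Activity and AC50 for induction.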

[18] = target: Peroxisome proliferator-activated receptor alpha (Homo sapiens) (UniProt Q07869); test: qHTS assay for small molecule agonists of the peroxisome proliferator-activated receptor alpha (PPARalpha) signaling pathway (AID 651778); details: PathHunter PPARalpha complementation, chemiluminescence, 6 h; stronger effect = higher value; also: % of control where 0% means no effect
Summary of the method: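 Chemiluminescence from complemented enzyme reported PPARalpha activation in cells after 6 hr of compound treatment at 37 C. The detection reagent was incubated for 60 min at room temperature, and compounds were scored as agonists.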

[19] = qHTS assay for cell viability of HEK293 cells (AID 743288); details: ATP luminescence (CellTiter-Glo), 18 h, stronger effect = lower value; also: % is scaled to controls: 0 for no effect and ±100 for the full control effect; nearly all actives have a fitted effect of over 50% in size
Summary of the method: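 Parental HEK293 cells, 2,000 per well, preincubated at least 5 h at 37 C, then exposed to compounds in DMSO for 18 h at 37 C. Viability by CellTiter-Glo ATP luminescence after 30 min at room temperature.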

[20] = qHTS assay for cell viability of the p53RE-bla HCT-116 cell line (AID 743292); details: p53RE-bla HCT-116 viability, ATP luminescence, 16 h; series mostly up to 95 µM; also: % is scaled to controls: 0 for no effect and ±100 for the full control effect; nearly all actives have a fitted effect of over 55% in size
Summary of the method: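 Readout: CellTiter-Glo luminescence after 30 min RT. Treatment: compounds in DMSO, 16 h, 37 C. Cells: CellSensor p53RE-bla HCT-116, 4,000/well, preincubated 5 h.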

Peroxisome proliferator-activated receptor alpha (Homo sapiens), sequence (Q07869 whole entry, looked up): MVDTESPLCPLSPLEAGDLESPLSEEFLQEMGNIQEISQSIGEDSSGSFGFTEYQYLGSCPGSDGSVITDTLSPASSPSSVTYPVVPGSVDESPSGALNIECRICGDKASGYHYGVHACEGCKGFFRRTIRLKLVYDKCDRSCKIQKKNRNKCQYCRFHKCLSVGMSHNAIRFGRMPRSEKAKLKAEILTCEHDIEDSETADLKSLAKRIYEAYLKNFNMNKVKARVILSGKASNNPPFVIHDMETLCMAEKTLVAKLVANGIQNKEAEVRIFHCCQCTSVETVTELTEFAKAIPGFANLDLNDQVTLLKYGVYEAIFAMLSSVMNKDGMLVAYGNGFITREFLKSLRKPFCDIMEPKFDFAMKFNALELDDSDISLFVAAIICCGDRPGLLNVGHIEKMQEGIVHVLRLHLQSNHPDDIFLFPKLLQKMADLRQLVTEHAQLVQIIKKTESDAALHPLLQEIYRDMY

Cc1cnc[nH]1
inactive: Potency [1] > 92 µM | Potency [2] > 92 µM | Potency [3] > 92 µM | Potency [4] > 92 µM | caspase-3 activation [5] 1.79% | outcome [6] | outcome [7] | outcome [8] | outcome [9] | outcome [10] | outcome [11] | Potency [12] | outcome [13] | Potency [14] | Potency [15] | Potency [16] | Potency [17] | max response [18] -0.863% | max response [19] -9.96% | Potency [20]

Oc1cc(Cl)ccc1Cl
inactive: Potency [1] > 92 µM | Potency [2] > 92 µM | Potency [3] > 92 µM | Potency [4] > 92 µM | caspase-3 activation [5] 1.27% | outcome [6] | outcome [7] | outcome [8] | outcome [9] | outcome [10] | outcome [11] | Potency [12] | outcome [13] | Potency [14] | Potency [15] | Potency [16] | Potency [17] | max response [18] -3.18% and 0.376% | max response [19] 5.28% and -9.5% | Potency [20]

c1ccc(NNc2ccccc2)cc1
inactive: Potency [1] > 92 µM | Potency [2] > 92 µM | Potency [3] > 92 µM | Potency [4] > 92 µM | caspase-3 activation [5] 0.504% | outcome [6] | outcome [7] | outcome [8] | outcome [9] | outcome [10] | outcome [11] | Potency [12] | outcome [13] | Potency [14] | Potency [15] | Potency [16] | Potency [17] | max response [18] -1.84% and -2.39% | max response [19] 2.88% and -1.77% | Potency [20]

O=[N+]([O-])c1ccc(Cl)c(Cl)c1Cl
inactive: Potency [1] > 92 µM | Potency [2] > 92 µM | Potency [3] > 92 µM | Potency [4] > 92 µM | caspase-3 activation [5] -0.417% | outcome [6] | outcome [7] | outcome [8] | outcome [9] | outcome [10] | outcome [11] | Potency [12] | outcome [13] | Potency [14] | Potency [15] | Potency [16] | Potency [17] | max response [18] 10.7% | max response [19] 8.59% | Potency [20]

CC12CC1(C)C(=O)N(c1cc(Cl)cc(Cl)c1)C2=O (stereo not given)
inactive: Potency [1] > 92 µM | Potency [2] > 92 µM | Potency [3] > 92 µM | Potency [4] > 92 µM | caspase-3 activation [5] -1.16% | outcome [6] | outcome [7] | outcome [8] | outcome [9] | outcome [10] | outcome [11] | Potency [12] | outcome [13] | Potency [14] | Potency [15] | Potency [16] | Potency [17] | max response [18] -1.35% and -2.97% | max response [19] 5.03% and -17.6% | Potency [20]

Nc1cccc(Cl)c1
inactive: Potency [1] > 92 µM | Potency [2] > 92 µM | Potency [3] > 92 µM | Potency [4] > 92 µM | caspase-3 activation [5] 11.8% | outcome [6] | outcome [7] | outcome [8] | outcome [9] | outcome [10] | outcome [11] | Potency [12] | outcome [13] | Potency [14] | Potency [15] | Potency [16] | Potency [17] | max response [18] 0.632% | max response [19] -8.5% | Potency [20]

CN=C=O
inactive: Potency [1] > 92 µM | Potency [2] > 92 µM | Potency [3] > 92 µM | Potency [4] > 92 µM | caspase-3 activation [5] -0.0583% | outcome [6] | outcome [7] | outcome [8] | outcome [9] | outcome [10] | outcome [11] | Potency [12] | outcome [13] | Potency [14] | Potency [15] | Potency [16] | Potency [17] | max response [18] 1.15% | max response [19] 3.09% | Potency [20]

CC(=O)CCC(C)=O
inactive: Potency [1] > 92 µM | Potency [2] > 92 µM | Potency [3] > 92 µM | Potency [4] > 92 µM | caspase-3 activation [5] 0.378% | outcome [6] | outcome [7] | outcome [8] | outcome [9] | outcome [10] | outcome [11] | Potency [12] | outcome [13] | Potency [14] | Potency [15] | Potency [16] | Potency [17] | max response [18] -3.42% | max response [19] -8.83% | Potency [20]

ClCC(Br)CBr (stereo not given)
inactive: Potency [1] > 92 µM | Potency [2] > 92 µM | Potency [3] > 92 µM | Potency [4] > 92 µM | caspase-3 activation [5] 0.662% | outcome [6] | outcome [7] | outcome [8] | outcome [9] | outcome [10] | outcome [11] | Potency [12] | outcome [13] | Potency [14] | Potency [15] | Potency [16] | Potency [17] | max response [18] -1.61% | max response [19] -7.97% | Potency [20]

CCN(CC)N=O
inactive: Potency [1] > 92 µM | Potency [2] > 92 µM | Potency [3] > 92 µM | Potency [4] > 92 µM | caspase-3 activation [5] 1.16% | outcome [6] | outcome [7] | outcome [8] | outcome [9] | outcome [10] | outcome [11] | Potency [12] | outcome [13] | Potency [14] | Potency [15] | Potency [16] | Potency [17] | max response [18] 2.1% | max response [19] 1.5% | Potency [20]

Cc1ccc(N)cc1N
inactive: Potency [1] > 92 µM | Potency [2] > 92 µM | Potency [3] > 92 µM | Potency [4] > 92 µM | caspase-3 activation [5] -0.424% | outcome [6] | outcome [7] | outcome [8] | outcome [9] | outcome [10] | outcome [11] | Potency [12] | outcome [13] | Potency [14] | Potency [15] | Potency [16] | Potency [17] | max response [18] 6.43% and -0.158% | max response [19] 6.42% and -0.208% | Potency [20]
